Test results taken from PubChem BioAssay (NCI).
The panel holds about 79,000 compounds, 15% with a hit somewhere; the sample as a whole holds those more often. Active and inactive are the calls of the source. Rule as the data show it: active = growth inhibition above about 70%; inactive = the rest.

Experiments:
[1] = NCI Yeast Anticancer Drug Screen. Data for the rad50 strain (AID 155);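 also: 0% = growth of vehicle-only cultures of the same strain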; conditions: S. cerevisiae rad50 strain growth inhibition, stronger effect = higher value
How it was run: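 A DNA repair-deficient yeast mutant serves as the test organism; compound-induced growth inhibition is calculated against vehicle-treated cells.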

[2] = NCI Yeast Anticancer Drug Screen. Data for the mec2-1 strain (AID 157); conditions: S. cerevisiae mec2-1 strain, stronger effect = higher value
How it was run: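 Using mec2-1 yeast: add compound, measure growth, express inhibition versus vehicle-treated cultures.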

[3] = NCI Yeast Anticancer Drug Screen. Data for the sgs1 mgt1 strain (AID 161);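 also: 0% = growth of cultures given vehicle only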; conditions: S. cerevisiae sgs1 mgt1 strain, stronger effect = higher value
How it was run: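 Percent growth inhibition was derived by comparing compound-exposed mutant yeast with vehicle-exposed cultures. The strain carries alterations in DNA damage repair.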

[4] = NCI Yeast Anticancer Drug Screen. Data for the cln2 rad14 strain (AID 165);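 also: 0% = growth equal to vehicle treated cultures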; conditions: S. cerevisiae cln2 rad14 strain, stronger effect = higher value
How it was run: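 Yeast strain cln2 rad14, bearing defects in cell cycle control and DNA repair, serves as the test system; values reflect growth inhibition compared with vehicle.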

[5] = NCI Yeast Anticancer Drug Screen. Data for the bub3 strain (AID 167); conditions: S. cerevisiae bub3 mutant strain, stronger effect = higher value
How it was run: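 Inhibition values come from growth of compound-treated mutant yeast normalised to vehicle-treated controls.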

[6] = NCI Yeast Anticancer Drug Screen. Data for the mlh1 rad18 strain (AID 175); conditions: S. cerevisiae mlh1 rad18 strain growth inhibition, stronger effect = higher value
How it was run: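 Steps: expose repair-defective yeast to compound; measure growth; express inhibition against vehicle-treated controls.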

[7] = at 5.0 µM (retest, dose inferred, filed as 0.5)
[8] = at 50.0 µM (retest, dose inferred, filed as 5.0)

Measured: growth inhibition

NNc1cccc([N+](=O)[O-])c1
active: [1]; at 50.0 µM 76.8% | [2]; [8] 71% | [2]; at 50.0 µM 84.2% | [4]; at 50.0 µM 72.6% | [5]; [8] 94% | [5]; at 50.0 µM 81.8% | [6]; [8] 94% | [6]; at 50.0 µM 78%
inactive: [1]; [7] 12% | [1]; [8] 68% | [2]; [7] 0% | [3]; [7] 10% | [3]; [8] 50% | [3]; at 50.0 µM 57.2% | [4]; [7] 24% | [4]; [8] 67% | [5]; [7] -6% | [6]; [7] 11%

Cc1cc2cccnc2c2ncccc12
active: [1]; [8] 98% | [1]; at 50.0 µM 99% | [2]; [8] 99% | [2]; at 50.0 µM 99.2% | [3]; [8] 98% | [3]; at 50.0 µM 99.1% | [4]; [8] 98% | [4]; at 50.0 µM 97.5% | [5]; [8] 99% | [5]; at 50.0 µM 99.3% | [6]; [8] 99% | [6]; at 50.0 µM 98.7%
inactive: [1]; [7] 34% | [2]; [7] 9% | [3]; [7] 5% | [4]; [7] -9% | [5]; [7] 21% | [6]; [7] 25%

Nc1ccc(Oc2ccccc2)c(Cl)c1
inactive: [1]; [7] 10% | [2]; [7] -15% | [2]; [8] 30% | [3]; [7] 4% | [3]; [8] 61% | [4]; [7] 3% | [4]; [8] 60% | [5]; [7] 69% | [5]; [8] 52% | [6]; [7] 7%
active: [1]; [8] 91% | [1]; at 50.0 µM 97.6% | [2]; at 50.0 µM 92.5% | [3]; at 50.0 µM 97.6% | [4]; at 50.0 µM 93.5% | [5]; at 50.0 µM 90.5% | [6]; [8] 72% | [6]; at 50.0 µM 98%

O=[n+]1c2ccccc2n([O-])c2cc(Cl)ccc21
inactive: [4]; [7] 48%
active: [1]; [7] 95% | [1]; [8] 99% | [1]; at 50.0 µM 98.7% | [2]; [7] 86% | [2]; [8] 100% | [2]; at 50.0 µM 99.4% | [3]; [7] 77% | [3]; [8] 99% | [3]; at 50.0 µM 99.1% | [4]; [8] 99% | [4]; at 50.0 µM 96.7% | [5]; [7] 95% | [5]; [8] 100% | [5]; at 50.0 µM 98.5% | [6]; [7] 94% | [6]; [8] 99% | [6]; at 50.0 µM 99.1%

CCOc1ccc(C(C[N+](=O)[O-])Sc2ccccc2N)cc1 (configuration not stated)
active: [1]; at 50.0 µM 73.5% | [2]; at 50.0 µM 92.1% | [3]; at 50.0 µM 92.7% | [4]; at 50.0 µM 83.9% | [5]; [8] 72% | [5]; at 50.0 µM 91.7% | [6]; at 50.0 µM 87%
inactive: [1]; [7] 36% | [1]; [8] 47% | [2]; [7] 36% | [2]; [8] 46% | [3]; [7] 42% | [3]; [8] 57% | [4]; [7] 29% | [4]; [8] 29% | [5]; [7] 32% | [6]; [7] 45% | [6]; [8] 59%

S=c1[nH]c2cc(Cl)ccc2s1
active: [2]; [8] 90% | [3]; [8] 95% | [3]; at 50.0 µM 74.6% | [4]; [8] 93%
inactive: [1]; [7] -21% | [1]; [8] 64% | [1]; at 50.0 µM 25.2% | [2]; [7] -4% | [2]; at 50.0 µM 42.2% | [3]; [7] -6% | [4]; [7] -8% | [4]; at 50.0 µM -2.15% | [5]; [7] -28% | [5]; [8] 16% | [5]; at 50.0 µM -4.3% | [6]; [7] -12% | [6]; [8] 45% | [6]; at 50.0 µM 42.9%

CCCCCCCCCCCC1N=C(N)N=C(N)N1c1cccc(Br)c1 (configuration not stated)
active: [1]; [7] 99% | [1]; [8] 97% | [1]; at 50.0 µM 97.5% | [2]; [7] 100% | [2]; [8] 97% | [2]; at 50.0 µM 97.7% | [3]; [7] 98% | [3]; [8] 98% | [3]; at 50.0 µM 99.2% | [4]; [7] 99% | [4]; [8] 96% | [4]; at 50.0 µM 96.2% | [5]; [7] 99% | [5]; [8] 98% | [5]; at 50.0 µM 97% | [6]; [7] 99% | [6]; [8] 97% | [6]; at 50.0 µM 98.3%

CC1(C)CCC2(C(=O)O)C(O)CC3(C)C(=CCC4C5(C)CCC(OC6OCC(O)C(O)C6OC6OCC(O)C(O)C6OC6OCC(O)C(OC7OC(CO)C(O)C(O)C7O)C6O)C(C)(C)C5CCC43C)C2C1 (configuration not stated)
active: [1]; [8] 99% | [1]; at 50.0 µM 77.3% | [2]; [8] 99% | [2]; at 50.0 µM 87.3% | [3]; [8] 99% | [3]; at 50.0 µM 88% | [4]; [8] 99% | [4]; at 50.0 µM 86.6% | [5]; [8] 100% | [5]; at 50.0 µM 86.5% | [6]; [8] 99%
inactive: [1]; [7] 8% | [2]; [7] 7% | [3]; [7] 6% | [4]; [7] 5% | [5]; [7] 17% | [6]; [7] 14% | [6]; at 50.0 µM -30.2%

CC(=O)N1CC(=O)NC1=S
inactive: [1]; [7] -10% | [1]; [8] -18% | [1]; at 50.0 µM 69.6% | [2]; [7] -11% | [2]; [8] -14% | [2]; at 50.0 µM 39.9% | [3]; [7] -5% | [3]; [8] -17% | [3]; at 50.0 µM 25.3% | [4]; [7] -4% | [4]; [8] 7% | [4]; at 50.0 µM 53.1% | [5]; [7] -36% | [5]; [8] -12% | [5]; at 50.0 µM 5.45% | [6]; [7] -24% | [6]; [8] -33% | [6]; at 50.0 µM 67.3%
